Calls of active or inactive are those of the source. How the source made its calls: active means hit-call score of the fitted dose curve at least 0.9, where 1 is the maximum; inactive means score below 0.9.
Read-out: Vascular cell adhesion molecule 1 (VCAM1), VCAM1 (gene 7412)
Experiment: BSK_CASM3C_VCAM1: BioMAP Diversity Plus: CASM3C Assay for Vascular cell adhesion molecule 1 (VCAM1) Biomarker Activity (AID 2283055);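 further: VCAM-1 protein level quantified by ELISA on the cells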
Conditions: primary human coronary artery smooth muscle cells; actives raise or lower the signal

SMILES	AC50	outcome
CCCCCCCCCCC1CO1 (configuration not stated)	3.97 µM (active)	–
Cc1cccnc1	–	inactive
CC(C)CC(=O)CC(C)CC(C)C (configuration not stated)	37.2 µM (active)	–
CN(C)CCC(c1ccc(Cl)cc1)c1ccccn1 (configuration not stated)	–	inactive

Read-out: Collagen III, COL3A1 (gene 1281)
Experiment: BSK_hDFCGF_CollagenIII: BioMAP Diversity Plus: hDFCGF Assay for Collagen III Biomarker Activity (AID 2283056)
Conditions: primary human foreskin fibroblasts; actives raise or lower the signal
Summary of the method: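 Human foreskin primary fibroblasts were exposed to test chemicals for 24 h, after which collagen III was quantified by ELISA. Activity was fitted bidirectionally against DMSO as negative control and baseline.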

SMILES	AC50	outcome
CCCCCCCCCCC1CO1 (configuration not stated)	20 µM (active)	–
Cc1cccnc1	–	inactive
CC(C)CC(=O)CC(C)CC(C)C (configuration not stated)	–	inactive
CN(C)CCC(c1ccc(Cl)cc1)c1ccccn1 (configuration not stated)	–	inactive

Read-out: Epidermal growth factor receptor (EGFR), EGFR (gene 1956)
Experiment: BSK_hDFCGF_EGFR: BioMAP Diversity Plus: hDFCGF Assay for Epidermal growth factor receptor (EGFR) Biomarker Activity (AID 2283057)
Conditions: primary human foreskin fibroblasts; actives raise or lower the signal
Summary of the method: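 ELISA readout of EGFR on human dermal fibroblasts (primary foreskin cells), 24 h post-dosing; bidirectional curve fit vs DMSO baseline, gain or loss of signal scored.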

SMILES	outcome
CCCCCCCCCCC1CO1 (configuration not stated)	inactive
Cc1cccnc1	inactive
CC(C)CC(=O)CC(C)CC(C)C (configuration not stated)	inactive
CN(C)CCC(c1ccc(Cl)cc1)c1ccccn1 (configuration not stated)	inactive

Read-out: Interleukin-8 (IL8), CXCL8 (gene 3576)
Experiment: BSK_hDFCGF_IL8: BioMAP Diversity Plus: hDFCGF Assay for Interleukin-8 (IL8) Biomarker Activity (AID 2283058)
Conditions: primary human foreskin fibroblasts; actives raise or lower the signal
Summary of the method: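 hDFCGF human dermal fibroblasts; 24 h chemical exposure; IL-8 by ELISA; bidirectional curve fit vs DMSO baseline; gain or loss of signal scored.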

SMILES	AC50	outcome
CCCCCCCCCCC1CO1 (configuration not stated)	28.5 µM (active)	–
Cc1cccnc1	–	inactive
CC(C)CC(=O)CC(C)CC(C)C (configuration not stated)	–	inactive
CN(C)CCC(c1ccc(Cl)cc1)c1ccccn1 (configuration not stated)	–	inactive

Read-out: not listed separately
Experiment: BSK_hDFCGF_Proliferation: Cell Proliferation Assessment in the BioMAP Diversity Plus: hDFCGF Assay (AID 2283059);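 further: curves fitted for both rise and fall of signal versus DMSO baseline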
Conditions: primary human foreskin fibroblasts
Summary of the method: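 Sub-confluent human foreskin fibroblast cultures receive test chemical […]. Relative cell number is quantified by sulforhodamine B staining (0.1%, after 10% TCA fixation) at 560 nm, with bidirectional fitting referenced to DMSO.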

SMILES	AC50	outcome
CCCCCCCCCCC1CO1 (configuration not stated)	20 µM (active)	–
Cc1cccnc1	–	inactive
CC(C)CC(=O)CC(C)CC(C)C (configuration not stated)	39.5 µM (active)	–
CN(C)CCC(c1ccc(Cl)cc1)c1ccccn1 (configuration not stated)	–	inactive

Read-out: Macrophage colony-stimulating factor (MCSF), CSF1 (gene 1435)
Experiment: BSK_hDFCGF_MCSF: BioMAP Diversity Plus: hDFCGF Assay for Macrophage colony-stimulating factor (MCSF) Biomarker Activity (AID 2283060)
Conditions: AC50: primary human foreskin fibroblasts, actives raise or lower the signal unless noted; outcome: primary human foreskin fibroblasts, actives raise or lower the signal unless noted
Summary of the method: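 Human foreskin primary fibroblasts were treated with test chemical for 24 h, and M-CSF was then measured by ELISA. Data were fitted bidirectionally against DMSO as the negative control and activity baseline.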

SMILES	AC50	outcome
CCCCCCCCCCC1CO1 (configuration not stated)	20 µM (active)	–
Cc1cccnc1	–	inactive
CC(C)CC(=O)CC(C)CC(C)C (configuration not stated)	–	inactive
CN(C)CCC(c1ccc(Cl)cc1)c1ccccn1 (configuration not stated)	–	inactive

Read-out: TIMP metallopeptidase inhibitor 1 (TIMP1), TIMP1 (gene 7076)
Experiment: BSK_hDFCGF_TIMP1: BioMAP Diversity Plus: hDFCGF Assay for TIMP metallopeptidase inhibitor 1 (TIMP1) Biomarker Activity (AID 2283062)
Conditions: primary human foreskin fibroblasts; actives raise or lower the signal
Summary of the method: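 Primary human foreskin fibroblasts in the hDFCGF system were dosed with compound for 24 h, then TIMP-1 was measured by ELISA. Activity was fitted bidirectionally relative to DMSO control; parallel SRB staining assessed cytotoxicity.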

SMILES	AC50	outcome
CCCCCCCCCCC1CO1 (configuration not stated)	20 µM (active)	–
Cc1cccnc1	–	inactive
CC(C)CC(=O)CC(C)CC(C)C (configuration not stated)	–	inactive
CN(C)CCC(c1ccc(Cl)cc1)c1ccccn1 (configuration not stated)	–	inactive

Read-out: Monokine induced gamma interferon (MIG), CXCL9 (gene 4283)
Experiment: BSK_hDFCGF_MIG: BioMAP Diversity Plus: hDFCGF Assay for Monokine induced gamma interferon (MIG) Biomarker Activity (AID 2283063)
Conditions: primary human foreskin fibroblasts; actives raise or lower the signal
Summary of the method: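 ELISA read-out of MIG from primary human dermal fibroblasts 24 h post-dosing. Gain or loss of signal fitted bidirectionally, DMSO as baseline.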

SMILES	AC50	outcome
CCCCCCCCCCC1CO1 (configuration not stated)	30.3 µM (active)	–
Cc1cccnc1	–	inactive
CC(C)CC(=O)CC(C)CC(C)C (configuration not stated)	–	inactive
CN(C)CCC(c1ccc(Cl)cc1)c1ccccn1 (configuration not stated)	–	inactive

Read-out: Vascular cell adhesion molecule 1 (VCAM1), VCAM1 (gene 7412)
Experiment: BSK_hDFCGF_VCAM1: BioMAP Diversity Plus: hDFCGF Assay for Vascular cell adhesion molecule 1 (VCAM1) Biomarker Activity (AID 2283065);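 on AC50: VCAM-1 protein level quantified by ELISA after 24 h chemical exposure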
Conditions: primary human foreskin fibroblasts; actives raise or lower the signal
Summary of the method: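 Primary human foreskin fibroblasts (hDFCGF system) were dosed with chemical and VCAM-1 was measured by ELISA 24 h later. Bidirectional curve fitting used DMSO as negative control and activity baseline.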

SMILES	AC50	outcome
CCCCCCCCCCC1CO1 (configuration not stated)	25.7 µM (active)	–
Cc1cccnc1	–	inactive
CC(C)CC(=O)CC(C)CC(C)C (configuration not stated)	–	inactive
CN(C)CCC(c1ccc(Cl)cc1)c1ccccn1 (configuration not stated)	–	inactive

Read-out: Plasminogen activator inhibitor-1 (PAI1), SERPINE1 (gene 5054)
Experiment: BSK_hDFCGF_PAI1: BioMAP Diversity Plus: hDFCGF Assay for Plasminogen activator inhibitor-1 (PAI1) Biomarker Activity (AID 2283066)
Conditions: primary human foreskin fibroblasts; actives raise or lower the signal
Summary of the method: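 ELISA readout of PAI-1 from primary human skin fibroblast cultures, 24 h after compound addition. Gain or loss of signal was fitted bidirectionally against DMSO baseline.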

SMILES	AC50	outcome
CCCCCCCCCCC1CO1 (configuration not stated)	20 µM (active)	–
Cc1cccnc1	–	inactive
CC(C)CC(=O)CC(C)CC(C)C (configuration not stated)	32.2 µM (active)	–
CN(C)CCC(c1ccc(Cl)cc1)c1ccccn1 (configuration not stated)	–	inactive

Read-out: Intercellular Adhesion Molecule 1 (ICAM1), ICAM1 (gene 3383)
Experiment: BSK_KF3CT_ICAM1: BioMAP Diversity Plus: KF3CT Assay for Intercellular Adhesion Molecule 1 (ICAM1) Biomarker Activity (AID 2283067)
Conditions: primary human keratinocytes with fibroblasts; actives raise or lower the signal
Summary of the method: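 Human keratinocyte plus foreskin fibroblast primary co-culture was exposed to chemical for 24 h. ICAM-1 was then quantified by ELISA, and the data were fit bidirectionally against DMSO as the negative control and baseline.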

SMILES	AC50	outcome
CCCCCCCCCCC1CO1 (configuration not stated)	29.3 µM (active)	–
Cc1cccnc1	–	inactive
CC(C)CC(=O)CC(C)CC(C)C (configuration not stated)	31.8 µM (active)	–
CN(C)CCC(c1ccc(Cl)cc1)c1ccccn1 (configuration not stated)	–	inactive

Read-out: Interferon-gamma inducible Protein 10 (IP10), CXCL10 (gene 3627)
Experiment: BSK_KF3CT_IP10: BioMAP Diversity Plus: KF3CT Assay for Interferon-gamma inducible Protein 10 (IP10) Biomarker Activity (AID 2283068)
Conditions: primary human keratinocytes with fibroblasts; actives raise or lower the signal
Summary of the method: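 ELISA read-out of IP-10 after 24 h chemical dosing of human skin primary co-culture (keratinocytes, foreskin fibroblasts). Gain or loss of signal relative to DMSO, bidirectional curve fit.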

SMILES	AC50	outcome
CCCCCCCCCCC1CO1 (configuration not stated)	4.61 µM (active)	–
Cc1cccnc1	–	inactive
CC(C)CC(=O)CC(C)CC(C)C (configuration not stated)	–	inactive
